Experimental data taken from PubChem BioAssay (NCATS).
Inconclusive results are not listed. Where a call stands in place of a potency, no number is given. Activity calls are given as the source filed them. Unless noted, the call rests on the fitted dose curve; in most records, active means well fitted curve in the direction sought with a large enough effect; inconclusive means small, poorly fitted or top-dose-only effect, or another doubt; inactive means no such curve, though single readings can be large; an effect the other way counts as inactive or inconclusive.

Tests used:
[1] = molecular target: Voltage-gated inwardly rectifying potassium channel KCNH2 (Homo sapiens) (UniProt Q12809); assay: qHTS Assay for Small Molecule Inhibitors of the Human hERG Channel Activity (AID 588834);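 further: lower thallium flux fluorescence means stronger hERG block; nearly all actives have a fitted effect of over 50% in size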; further: potency means the concentration at half of the fitted maximal effect
Procedure, shortened: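 U2OS cells transduced with hERG via BacMam (MOI ~100), plated 2000/well, loaded with FluxOR thallium dye, compound ~10 min, then stimulation buffer; fluorescence decrease read kinetically; AC50 from Hill fits.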

[2] = molecular target: Luciferin 4-monooxygenase (Photinus pyralis) (UniProt P08659); assay: Biochemical firefly luciferase enzyme assay for NPC (AID 624030);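 further: purified P. pyralis luciferase at 10 nM with luciferin and ATP substrate; nearly all actives have a fitted effect of over 70% in size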
Procedure, shortened: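 Counter-screen for direct inhibition of the luciferase enzyme by approved-drug library compounds, run at 10 nM enzyme in 50 mM Tris acetate (final). Luminescence was read within 5 min of enzyme-buffer addition and normalized to PTC124 versus DMSO (0%).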

[3] = S16 Schwann cell viability assay (CellTiter-Glo assay) (AID 624031); further: nearly all actives have a fitted effect of over 70% in size; further: potency means the concentration at half of the fitted maximal effect
Procedure, shortened: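 CellTiter-Glo ATP luminescence counter-screen in untransfected S16 rat Schwann cells, 24h compound exposure at 37 degree Celsius after overnight seeding (500-750 cells/well); response scaled between cell-free wells and DMSO (0% activity), curves classed by r2 and magnitude.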

[4] = S16 Schwann cell PMP22 intronic element firefly luciferase assay (AID 624032); further: nearly all actives have a fitted effect of over 30% in size; further: potency means the concentration at half of the fitted maximal effect
Procedure, shortened: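 Rat S16 Schwann cells stably carrying a PMP22 intronic element-driven Fluc reporter were seeded overnight, then exposed to compounds for 24 h at 37 °C. Luminescence was normalized to PTC124 (positive control) and DMSO (0% activity).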

[5] = S16 Schwann cell PMP22 intronic element beta-lactamase assay (AID 624044; calls by dose curve; further: nearly all actives have a fitted effect of over 15% in size); details: S16 rat Schwann cells, PMP22 element beta-lactamase FRET, 24 h; ratio activity, negative = inhibition: at 38.3 µM (top of the series)
Procedure, shortened: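 Rat S16 Schwann cells with beta-Lac driven by a PMP22 intronic element, compound-treated 24 h at 37 °C. LiveBLAzer FRET B/G read: 460 nm normalized to potassium clavulanate vs DMSO; 535 nm FRET as viability; concentration-effect curves classified.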

[6] = molecular target: Glutaminase kidney isoform, mitochondrial (Homo sapiens) (UniProt O94925); assay: qHTS for Inhibitors of Glutaminase (GLS): LOPAC Validation (AID 624146);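 further: glutamate product detected by oxidase and peroxidase coupled Amplex red fluorescence gain; nearly all actives have a fitted effect of over 60% in size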
Procedure, shortened: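 hKGA in 45 mM KH2PO4 (pH 8.2), 0.02% Tween-20 with compound, then 1mM L-Glutamine (stock as added) plus glutamate oxidase/HRP/Amplex red coupling mix. Fluorescence read initially and after 30 min at RT; signal change reflects glutamate formation.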

Luciferin 4-monooxygenase (Photinus pyralis), sequence (P08659 whole entry, looked up): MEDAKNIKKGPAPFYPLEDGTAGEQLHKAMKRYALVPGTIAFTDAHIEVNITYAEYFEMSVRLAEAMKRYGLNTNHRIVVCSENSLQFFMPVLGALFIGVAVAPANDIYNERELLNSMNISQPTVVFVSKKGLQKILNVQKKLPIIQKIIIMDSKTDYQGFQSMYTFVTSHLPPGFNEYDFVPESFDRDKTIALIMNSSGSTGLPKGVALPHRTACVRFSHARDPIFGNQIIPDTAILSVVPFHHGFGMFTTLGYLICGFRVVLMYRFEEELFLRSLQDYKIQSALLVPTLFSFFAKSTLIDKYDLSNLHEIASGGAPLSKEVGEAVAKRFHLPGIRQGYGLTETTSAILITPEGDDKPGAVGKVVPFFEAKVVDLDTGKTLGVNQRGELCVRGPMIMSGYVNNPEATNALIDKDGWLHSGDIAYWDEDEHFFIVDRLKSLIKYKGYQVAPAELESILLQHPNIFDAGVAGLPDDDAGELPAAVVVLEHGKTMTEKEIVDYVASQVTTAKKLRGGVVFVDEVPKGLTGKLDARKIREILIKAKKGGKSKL
Voltage-gated inwardly rectifying potassium channel KCNH2 (Homo sapiens), sequence (Q12809 whole entry, looked up): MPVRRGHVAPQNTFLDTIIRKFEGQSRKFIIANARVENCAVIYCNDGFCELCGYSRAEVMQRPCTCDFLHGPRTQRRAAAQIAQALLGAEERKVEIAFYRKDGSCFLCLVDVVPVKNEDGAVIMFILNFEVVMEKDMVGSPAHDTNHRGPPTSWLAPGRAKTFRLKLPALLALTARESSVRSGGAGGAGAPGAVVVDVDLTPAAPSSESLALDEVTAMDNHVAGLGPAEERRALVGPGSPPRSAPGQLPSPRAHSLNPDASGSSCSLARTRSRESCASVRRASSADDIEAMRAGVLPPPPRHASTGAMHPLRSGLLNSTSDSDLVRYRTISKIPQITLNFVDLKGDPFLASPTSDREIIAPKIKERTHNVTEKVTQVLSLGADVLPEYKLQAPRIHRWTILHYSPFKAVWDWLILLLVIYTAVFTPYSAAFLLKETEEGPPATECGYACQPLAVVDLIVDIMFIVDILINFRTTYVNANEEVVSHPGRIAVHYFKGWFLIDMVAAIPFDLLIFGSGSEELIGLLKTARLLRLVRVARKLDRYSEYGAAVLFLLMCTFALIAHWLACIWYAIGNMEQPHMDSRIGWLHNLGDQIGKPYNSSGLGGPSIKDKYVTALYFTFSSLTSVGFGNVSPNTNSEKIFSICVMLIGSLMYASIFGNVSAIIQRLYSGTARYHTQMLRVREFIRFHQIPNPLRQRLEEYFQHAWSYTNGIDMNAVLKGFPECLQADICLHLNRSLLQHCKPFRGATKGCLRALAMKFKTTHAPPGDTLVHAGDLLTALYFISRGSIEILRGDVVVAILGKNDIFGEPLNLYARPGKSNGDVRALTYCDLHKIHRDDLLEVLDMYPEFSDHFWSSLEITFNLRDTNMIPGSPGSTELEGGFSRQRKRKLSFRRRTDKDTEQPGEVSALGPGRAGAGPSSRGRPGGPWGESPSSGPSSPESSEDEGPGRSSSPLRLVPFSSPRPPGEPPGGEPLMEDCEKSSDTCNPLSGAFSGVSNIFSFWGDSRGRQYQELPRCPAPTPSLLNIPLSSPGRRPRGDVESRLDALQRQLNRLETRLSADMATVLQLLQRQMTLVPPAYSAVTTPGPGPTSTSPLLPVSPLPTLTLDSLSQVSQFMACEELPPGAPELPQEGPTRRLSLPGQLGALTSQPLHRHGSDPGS
Glutaminase kidney isoform, mitochondrial (Homo sapiens), sequence (O94925 whole entry, looked up, canonical isoform): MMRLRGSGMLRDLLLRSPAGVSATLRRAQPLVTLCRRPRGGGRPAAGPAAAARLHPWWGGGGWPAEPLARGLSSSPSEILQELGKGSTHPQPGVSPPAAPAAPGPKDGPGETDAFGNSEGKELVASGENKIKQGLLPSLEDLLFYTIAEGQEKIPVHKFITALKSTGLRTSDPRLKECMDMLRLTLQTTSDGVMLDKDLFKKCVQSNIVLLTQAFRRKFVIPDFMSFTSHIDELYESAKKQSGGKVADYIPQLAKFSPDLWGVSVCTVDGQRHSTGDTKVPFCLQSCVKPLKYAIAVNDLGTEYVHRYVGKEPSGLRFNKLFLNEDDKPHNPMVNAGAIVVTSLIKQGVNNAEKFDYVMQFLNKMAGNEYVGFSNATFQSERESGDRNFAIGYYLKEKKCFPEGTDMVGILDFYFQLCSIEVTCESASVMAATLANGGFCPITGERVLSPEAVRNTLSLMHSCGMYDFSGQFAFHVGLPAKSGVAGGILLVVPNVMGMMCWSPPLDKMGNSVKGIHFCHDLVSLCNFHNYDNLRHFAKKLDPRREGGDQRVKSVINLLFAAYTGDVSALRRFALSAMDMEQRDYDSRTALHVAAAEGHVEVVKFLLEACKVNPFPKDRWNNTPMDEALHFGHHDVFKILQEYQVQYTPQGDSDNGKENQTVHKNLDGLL

| SMILES | Potency [1] | Potency [2] | Potency [3] | Potency [4] | Potency [5] | Potency [6] |
| --- | --- | --- | --- | --- | --- | --- |
| CN1CCN(C(c2ccccc2)c2ccccc2)CC1 | inactive | inactive | inactive | – | – | – |
| CCOc1ccc(NC(=O)CC(C)O)cc1 (stereo not given) | inactive | inactive | inactive | inactive | – | – |
| CCN1CCN(c2cc3c(cc2F)c(=O)c(C(=O)O)cn3C2CC2)CC1 | inactive | inactive | inactive | inactive | – | – |
| Cc1c(F)c(N2CCNC(C)C2)cc2c1c(=O)c(C(=O)O)cn2C1CC1 (stereo not given) | inactive | inactive | inactive | – | – | – |
| Cc1ccnc(NS(=O)(=O)c2ccc(N)cc2)n1 | inactive | inactive | inactive | inactive | – | – |
| COC(=O)[C@@H]1CC2=CC(=O)CC[C@]2(C)[C@@]23O[C@@H]2C[C@@]2(C)[C@@H](CC[C@@]24CCC(=O)O4)[C@H]13 | inactive | inactive | inactive | inactive | – | – |
| CC(=O)OCC(=O)[C@@]1(OC(C)=O)[C@@H](C)C[C@H]2[C@@H]3C[C@H](F)C4=CC(=O)C=C[C@]4(C)[C@@]3(F)[C@@H](O)C[C@@]21C | inactive | inactive | inactive | – | – | – |
| C[C@]12CCC(=O)C=C1CC[C@H]1[C@@H]3CC[C@](O)(C(=O)CO)[C@@]3(C)C[C@H](O)[C@@]12F | inactive | inactive | inactive | inactive | – | – |
| O=C(O)CNC(=O)c1ccccc1 | inactive | inactive | inactive | inactive | – | – |
| CCOC(=O)n1ccn(C)c1=S | inactive | inactive | inactive | inactive | – | – |
| Cc1c(C(N)=O)cc([N+](=O)[O-])cc1[N+](=O)[O-] | inactive | inactive | inactive | inactive | – | – |
| CN(C)CCOc1ccccc1Cc1ccccc1 | 3.55 µM (active) | inactive | inactive | – | – | – |
| Cc1c(N(C)CS(=O)(=O)O)c(=O)n(-c2ccccc2)n1C | inactive | inactive | inactive | – | – | – |
| Cc1cccn2c(=O)c(-c3nnn[nH]3)cnc12 | inactive | inactive | inactive | inactive | – | – |
| COc1c2occc2c(OC)c2c(=O)cc(C)oc12 | inactive | inactive | inactive | – | – | – |
| Cc1c(C)n(CCN(C)C)c2ccc(C(=O)OCCN(C)C)cc12 | inactive | inactive | inactive | 32.2 µM (active) | – | – |
| Cc1cc(O)c(C(C)C)cc1Cl | inactive | inactive | inactive | – | inactive | – |
| COc1c(C)c2c(c(O)c1C/C=C(\C)CCC(=O)O)C(=O)OC2 | inactive | inactive | – | 0.976 µM (active) | – | – |

| SMILES | Potency [1] | Potency [2] | Potency [3] | Potency [4] | Potency [5] | Potency [6] |
| --- | --- | --- | --- | --- | --- | --- |
| CC(C)(C(=O)c1cccnc1)c1cccnc1 | inactive | inactive | inactive | inactive | inactive | – |
| Cc1ncc(CSSCc2cnc(C)c(O)c2CO)c(CO)c1O | inactive | inactive | inactive | – | inactive | – |
| CCCn1c(=O)[nH]c(=O)c2[nH]cnc21 | inactive | inactive | inactive | – | inactive | inactive |
| CC1(C)CCC(NC(=O)[C@@H](N)CCC(=O)O)CC1 | inactive | inactive | inactive | – | – | inactive |
| CN1CCN(CCCN2c3ccccc3Sc3ccc(S(=O)(=O)N(C)C)cc32)CC1 | 6.31 µM (active) | inactive | – | inactive | inactive | – |
| N[C@H](Cc1c[nH]c2ccccc12)C(=O)O | inactive | inactive | inactive | – | inactive | – |
| CC(Cc1cccc(C(F)(F)F)c1)NCCOC(=O)c1ccccc1 (stereo not given) | 10 µM (active) | inactive | – | inactive | inactive | – |
| CCCCCCCCCCCCCCNCCO | inactive | inactive | inactive | – | inactive | – |
| CC(C)=CCC1C(=O)N(c2ccccc2)N(c2ccccc2)C1=O | inactive | inactive | inactive | inactive | inactive | – |
| CCOC(=O)/C=C(C)/C=C/C=C(C)/C=C/c1c(C)cc(OC)c(C)c1C | inactive | inactive | inactive | – | inactive | – |
| CNCCC=C1c2ccccc2CCc2ccccc21 | 7.94 µM (active) | inactive | 10.2 µM (active) | 11.4 µM (active) | – | inactive |
| CN1CCC(=C2c3ccccc3Sc3ccccc32)CC1 | 4.47 µM (active) | inactive | 28.7 µM (active) | – | inactive | – |
| N[C@@H](Cc1cnc[nH]1)C(=O)O | inactive | inactive | inactive | inactive | inactive | inactive |
| Cc1c(C(C)C)c(=O)n(-c2ccccc2)n1C | inactive | inactive | inactive | inactive | – | – |
| CCCCC1=NC2(CCCC2)C(=O)N1Cc1ccc(-c2ccccc2-c2nn[nH]n2)cc1 | inactive | inactive | inactive | – | inactive | – |
| CC(=O)Nc1c(I)cc(I)c(C(=O)O)c1I | inactive | inactive | inactive | – | inactive | – |
